# Compounds with a hit are over-represented: about 4.1% of the library has one in this group of screens.
# Peg3 prom inh – Peg3 promoter-driven luciferase inhibitors, primary screen, cell-based, HeLa, luciferase luminescence; inhibition, % at 20 µM; 1.7% of 360,000 active; HeLa PEG-Prom luciferase reporter, overnight; AID 588405, 2011;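 active means inhibition of at least 50% at 20 µM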
# TWEAK Fn14 block – inhibitors of TWEAK-Fn14 signaling, primary screen, luciferase reporter cells, uHTS; inhibition, % at 10 µM; TWEAK-stimulated Fn14 reporter cells, luciferase luminescence, 8 h; AID 1159606, 2016; 2% of 360,000 active; in the data active means inhibition above about 50%
# TRPM1 prom inh – inhibitors of MITF-dependent TRPM1 promoter reporter, primary screen, cell-based, SK-MEL-5, single point, luciferase. SK-MEL-5 TRPM1 promoter luciferase, 24 h. 0.83% of 330,000 active. inhibition, % at 12.5 µM;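 active means mean inhibition across replicates of 60% or more, whatever share of single replicates reaches that level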
# EBV LMP1 NFkB – EBV LMP1-driven NF-kappaB luciferase reporter inhibitors, primary screen, cell-based, luminescence, single point. LMP1-induced NF-kappaB luciferase reporter cells. inhibition, % at 12.5 µM. 0.69% of 350,000 active. AID 504558, 2011; in the data active means inhibition above about 41%;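 further: 0% = neutral control wells and 100% = reference inhibitor control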
# TROY signal inh – inhibitors of TROY-driven NF-kB signaling, primary screen, Q293 LMP1-TROYcd cells, NF-kB luciferase, uHTS; inhibition, % at 10 µM; 0.98% of 360,000 active; AID 1347056, 2019; Q293 LMP1-TROYcd NF-kB luciferase reporter, 4 h;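 active means compounds whose plate-normalised and pattern-corrected inhibition of the luciferase reporter signal at the single screening dose is 50% or more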
# Shn3 3UTR inh – reduction of Shn3 3'UTR firefly luciferase signal, primary screen, Schnurri-3 inhibitor project, cell-based, Clone20 osteoblasts, set 2. inhibition, % at 12.5 µM. Clone20 osteoblast Shn3 3'UTR firefly luciferase, 24 h. AID 588674, 2011. 0.52% of 360,000 active;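 active means mean inhibition of at least 75% with every replicate also reaching 75%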;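 further: 0% = median of neutral control wells and 100% = pilot-screen positive control compound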
# * marks the source's active call; other numbers are inactive results; x = no result given.
SMILES,Peg3 prom inh,TWEAK Fn14 block,TRPM1 prom inh,EBV LMP1 NFkB,TROY signal inh,Shn3 3UTR inh
O=C(O)c1ccc(OCCCCCCOC2CCCCO2)cc1 (centres undefined),2,-22,8,-8,-5,-2
O=C(N/N=C/c1ccc(O)cc1O)c1ccc(NC(=O)C2CCCCC2)cc1,62*,-59,67*,2,-6,50
COc1cccc(-c2cc3nc4c(c(NCC(C)(C)CN(C)C)n3n2)CCCC4)c1,-106,61*,-31,-7,81*,-14
CNc1ncnc(Sc2nc(N)nc3nc[nH]c23)c1[N+](=O)[O-],48,27,71*,0,2,-3
Cc1ccc(NC(=S)Nc2cccc(S(=O)(=O)Nc3c(C)n(C)n(-c4ccccc4)c3=O)c2)cc1,-42,3,3,69*,-22,-16
c1ccc(-c2ccc(-c3nc(-c4ccccn4)no3)cc2)cc1,97*,106*,x,83*,89*,83*
CCCc1nc(NCc2ccco2)c(C#N)c2c1COC(C)(C)C2,27,74*,2,3,x,7
CCCCn1c(N)c(N(CCOC)C(=O)CCC2CCCCC2)c(=O)[nH]c1=O,5,-2,-5,2,1,-2
Cc1ccccc1CN1C(=O)[C@@H]2Cc3c([nH]c4ccccc34)C(C)(C)N2C1=O,-7,42,-8,-2,21,-13
O=[N+]([O-])/C=C/c1cn(Cc2ccc(F)cc2)c2ccccc12,53*,19,22,13,7,33
O=C(C[C@@H]1C/C=C/CC[C@@H](Cc2ccc(F)cc2)C(=O)OC[C@H](Cc2ccccc2)NC1=O)N[C@H](CO)Cc1ccccc1,55*,13,2,-2,1,38
C=CCNC(=O)C1CC1(c1cccc(C)c1)c1cccc(C)c1 (centres undefined),12,3,x,x,-15,9
CN(C)C=Nc1ccc([N+](=O)[O-])c2ccccc12,-22,-12,x,-3,-4,-3
COCCNC(=O)c1c(N)n(/N=C/c2ccc(F)cc2)c2nc3ccccc3nc12,19,16,x,x,2,-1
CCC(CO)Nc1ncnc2c1cnn2-c1ccc(OC)cc1 (centres undefined),-183,54*,x,10,39,-20
CS(=O)(=O)N(CC(=O)NCCc1ccccc1)c1cccc([N+](=O)[O-])c1,-26,-5,-24,-11,-2,-9
O=C(Cn1nnc(-c2ccc(F)cc2)n1)Nc1ccc2c(c1)OCCO2,-1,5,0,-3,-4,-1
C#CCOCCOCCOCCNc1nc(N2CCN(C(=O)C([C@@H](C)O)n3cc([C@@H](N)CCCCN)nn3)CC2)nc(N2CCN(C(=O)[C@H](CCCCN)n3cc([C@@H](N)CC(N)=O)nn3)CC2)n1 (some centres undefined),-3,-4,-6,7,-9,-6
COc1ccc(OC)c(S(=O)(=O)NC(C)CCc2ccccc2)c1 (centres undefined),24,-4,5,51*,5,-33
C[C@H]1CCC/C=C/[C@@H]2C[C@H](O)C[C@H]2[C@H](O)[C@H](S(=O)c2ccc(O)cc2)CC(=O)O1 (some centres undefined),52*,38,83*,-60,-33,87*
Cc1ccc(S(=O)(=O)/N=C(/Nc2ccc([N+](=O)[O-])cc2[N+](=O)[O-])c2ccccc2)cc1,26,2,-7,5,-7,13
O=C1Nc2ccccc2/C1=N\N=C\C1=C(N2CCOCC2)C(=C\c2ccccc2)/CC1,77*,24,20,11,-7,19
CC(C)n1cnc2c(NCc3ccccc3)cc(N[C@H](C)CO)cc21,67*,2,73*,-10,7,42
CC(=O)N(c1ccc(Cl)cc1)c1cn(C(C)=O)c2ccccc12,9,-9,3,2,0,-5
N#CC(C#N)c1ccnc2ccccc12,10,59*,x,43*,43,-16
O=C(CNc1ccc2ccccc2c1)NNC1=NCCC1,-10,5,-10,0,8,7
Cc1cc(C(=O)NCCCN(C)C)c2ccccc2n1,9,-3,-20,-1,8,5
O=C(C=C(O)c1ccc(Cl)cc1)C(=O)NNC(=O)C(O)(c1ccccc1)c1ccccc1,2,2,7,-1,5,98*
C=CCn1c(SCC(=O)N2CCN(c3ccccc3)CC2)nnc1-c1ccco1,2,4,15,-3,-8,36
